The entries come from a sample that favours hits as a whole.
12-LOX inh – Primary qHTS assay for inhibitors of human arachidonate 12S-lipoxygenase (ALOX12): Round 2. Polyunsaturated fatty acid lipoxygenase ALOX12 (Homo sapiens), P18054. purified 12hLO, xylenol orange hydroperoxide absorbance. Potency, µM (doses to about 108 µM), hits mostly inhibitors. 580,000 tested, 1.1% active. AID 1671190, 2021
Target sequence (P18054 whole entry, looked up): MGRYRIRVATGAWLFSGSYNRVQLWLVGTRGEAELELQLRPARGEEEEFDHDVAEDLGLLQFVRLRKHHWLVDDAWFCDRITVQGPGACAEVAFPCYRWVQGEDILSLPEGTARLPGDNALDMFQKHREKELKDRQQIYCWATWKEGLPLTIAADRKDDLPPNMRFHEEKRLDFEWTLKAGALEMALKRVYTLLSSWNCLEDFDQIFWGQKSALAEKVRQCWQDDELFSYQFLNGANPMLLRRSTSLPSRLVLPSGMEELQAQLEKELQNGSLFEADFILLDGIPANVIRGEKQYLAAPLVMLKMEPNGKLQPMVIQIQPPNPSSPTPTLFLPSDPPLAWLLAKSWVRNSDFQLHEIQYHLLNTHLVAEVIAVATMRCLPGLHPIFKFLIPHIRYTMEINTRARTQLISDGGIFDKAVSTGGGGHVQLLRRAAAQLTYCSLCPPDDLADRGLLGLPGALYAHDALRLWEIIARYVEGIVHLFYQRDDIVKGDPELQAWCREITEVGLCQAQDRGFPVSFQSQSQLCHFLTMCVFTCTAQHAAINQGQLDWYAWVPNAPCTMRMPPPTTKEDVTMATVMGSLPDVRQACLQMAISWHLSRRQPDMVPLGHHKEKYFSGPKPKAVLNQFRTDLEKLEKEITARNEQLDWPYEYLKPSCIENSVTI
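Purified human 12hLO (150 nM final) in 25 mM Hepes, 0.01% Triton X-100, pH 7.0 was preincubated 15 min at room temperature with compound. Then 40 uM arachidonic acid was added, 30 min. Hydroperoxide was read by Fe-XO absorbance ratio 573/405 nm.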
HT1080 IDH1KD tx – qHTS for induction of synthetic lethality in tumor cells producing 2HG: qHTS for the HT-1080-IDH1KD cell line; HT-1080 IDH1 knockdown viability, ATP luminescence, 48 h; Potency, µM (series often up to 46.1 µM), usual class: cytotoxic; 360,000 tested, 2% active; AID 686971, 2013
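Using the IDH1-knockdown HT-1080 line run in the same batch and compound series as the NT line, viability after 48 h at 37 °C was determined by CellTiter-Glo luminescence and expressed as % activity.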
IL-1B inflam inh – qHTS for Inhibitors of Inflammasome Signaling: IL-1-beta AlphaLISA Primary Screen; THP-1 LPS/ATP IL-1B secretion, AlphaLISA, 16 h; stronger effect = lower value; activity change, % at 57.5 µM; 360,000 tested, 4.7% active; AID 743279, 2014; in the data active = activity change below about -50%; inconclusive = mostly about -30% to -49%
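Secreted IL-1B measured by AlphaLISA bead assay after 16 h compound exposure of THP-1 cells; compounds (final up to 57.5 uM) added 1 h before LPS (250 ng/mL) and ATP (1.25 mM) stimulation; lower signal means less secretion.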
HT1080-NT tox – qHTS for induction of synthetic lethality in tumor cells producing 2HG: qHTS for the HT-1080-NT fibrosarcoma cell line; Potency, µM (top dose mostly 46.1 µM), most hits filed as cytotoxic; HT-1080-NT fibrosarcoma viability, CellTiter-Glo ATP luminescence, 48 h; 360,000 tested, 1.6% active; AID 686970, 2013;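 also: NT is the 2HG producing partner of a matched IDH1 knockdown line; nearly all actives have a fitted effect of over 55% in size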
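750 cells/well, RPMI + 5% FBS; 2 h settle, compound pin-transfer, 48 h at 37 degrees C. CellTiter-Glo 10 min RT, luminescence. Normalized to DMSO and media-only wells.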
TDP1 cell CPT – qHTS for Inhibitors of human tyrosyl-DNA phosphodiesterase 1 (TDP1): qHTS in cells in presence of CPT; chicken DT40 Tdp1-/-;hTDP1 cells + 20 nM CPT, ATP luminescence, 48 h; AID 686979, 2013; 420,000 tested, 12% active; Potency, µM (doses to about 46.2 µM), usual class: inhibitors; also: nearly all actives have a fitted effect of over 55% in size
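Cell growth measured by CellTiter-Glo luminescence after a minimum 48 h, 37 C compound exposure with 20 nM CPT in Tdp1-knockout DT40 cells stably expressing hTDP1, seeded 400/well; qHTS titration format.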
TDP1 cell noCPT – qHTS for Inhibitors of human tyrosyl-DNA phosphodiesterase 1 (TDP1): qHTS in cells in absence of CPT. DT40 Tdp1-/- hTDP1 cells, no CPT, ATP luminescence, 48 h. Potency, µM (highest dose often 46.2 µM), most hits filed as inhibitors. 420,000 tested, 15% active; also: nearly all actives have a fitted effect of over 55% in size
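Growth of hTDP1-complemented DT40 Tdp1-knockout cells is measured by ATP luminescence after at least 48 hr compound exposure at 37 °C, with DMSO substituting for the 20 nM CPT used in the parallel screen.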
Hits are given with their value; ! = a repeat was not active. Unless noted, calls follow the shape of the dose curve; as a rule, active = well fitted curve in the direction sought with a large enough effect; inconclusive = small, poorly fitted or top-dose-only effect, or another doubt; inactive = no such curve, though single readings can be large; an effect the other way counts as inactive or inconclusive.

For O=C(Nc1cccc(Cl)c1Cl)c1cc(S(=O)(=O)N2CCC3(CC2)OCCO3)ccc1F the results were 12-LOX inh inactive, TDP1 cell CPT inconclusive and TDP1 cell noCPT 23µM.
For Cc1cc(C)c(C(N)C(=O)O)c(C)c1 (stereo not given) the results were 12-LOX inh inactive.
`CC(=O)c1cc2c(cc1NC(=O)CSc1nc3ccc(C)cc3[nH]1)OCO2` gave 12-LOX inh inactive, HT1080 IDH1KD tx inactive, IL-1B inflam inh -74, HT1080-NT tox inactive, TDP1 cell CPT inactive and TDP1 cell noCPT inconclusive.
For COc1ccc(-c2nnc3ccc(N4CCC(c5ccccc5)CC4)nn23)nc1 the results were 12-LOX inh inactive.
For Cc1[nH]cnc1CN1C[C@@H]2CN(C(=O)CCC3CC3)C[C@]2(C(=O)O)C1 the results were 12-LOX inh inactive.
`COc1ccc(-n2c(-c3ccc(C)cc3)n[nH]c2=S)cc1` gave 12-LOX inh inconclusive, HT1080 IDH1KD tx inactive, IL-1B inflam inh inactive, HT1080-NT tox inactive, TDP1 cell CPT inconclusive and TDP1 cell noCPT inconclusive.
For CN1CCN(c2ncnc3ccc(-c4cccc(NS(C)(=O)=O)c4)cc23)CC1 the results were 12-LOX inh inconclusive, TDP1 cell CPT 3.66µM and TDP1 cell noCPT 6.51µM.
O=C1N(Cc2cccc(Cl)c2)C[C@@H]2C[C@@H](c3cccn3-c3nccs3)N3CCC[C@@]123 was read as 12-LOX inh inactive, HT1080 IDH1KD tx inconclusive, IL-1B inflam inh -81.9, HT1080-NT tox inconclusive, TDP1 cell CPT inconclusive and TDP1 cell noCPT 16.4µM.
Screening Cc1ccc(NC(=O)CNc2cc(S(=O)(=O)N3CCOCC3)ccc2NCC2CCCO2)cc1F (stereo not given) returned 12-LOX inh inactive, HT1080 IDH1KD tx inactive, IL-1B inflam inh inactive, HT1080-NT tox inactive, TDP1 cell CPT inconclusive and TDP1 cell noCPT inconclusive.
Screening Cc1ccc(S(=O)(=O)N2[C@@H](c3ccc(F)cc3)C(C(=O)O)=CC[C@H]2c2cccc(C)c2)cc1 returned 12-LOX inh inactive, HT1080 IDH1KD tx inactive, IL-1B inflam inh inactive, HT1080-NT tox inactive, TDP1 cell CPT inactive and TDP1 cell noCPT inactive.
Cc1cc2nc(CSCC(=O)Nc3ccccc3)cc(=O)n2o1 was read as 12-LOX inh inactive.
For Cc1ccc2c(=O)[nH]c(Cc3ccccc3C(=O)O)nc2c1 the results were 12-LOX inh inactive, HT1080 IDH1KD tx inactive, IL-1B inflam inh inactive, HT1080-NT tox inactive, TDP1 cell CPT inconclusive and TDP1 cell noCPT 18µM.
`C=CCOn1c(=O)c(-c2cc3ccccc3o2)[n+]([O-])c2ccccc21` gave 12-LOX inh inactive, HT1080 IDH1KD tx inactive, IL-1B inflam inh inactive, HT1080-NT tox inactive, TDP1 cell CPT inactive and TDP1 cell noCPT 18µM.
Screening C=CCn1c(=O)c(C(=O)Nc2ccc(C)cc2)c(O)c2ccccc21 returned 12-LOX inh inactive, HT1080 IDH1KD tx inactive, IL-1B inflam inh inactive, HT1080-NT tox inactive, TDP1 cell CPT 18µM and TDP1 cell noCPT 12µM.
Screening C#CC(C)(C)NS(=O)(=O)c1cccc2nsnc12 returned 12-LOX inh inactive.
For COCC1CN(C(=O)NC2CCCC2)CC12CCNCC2 (stereo not given) the results were 12-LOX inh inactive.
For COc1cccc(OC)c1/C(O)=C(\C#N)c1nc2ccccc2[nH]1 the results were 12-LOX inh inactive, HT1080 IDH1KD tx inactive, IL-1B inflam inh inactive, HT1080-NT tox 17.8µM, TDP1 cell CPT inconclusive and TDP1 cell noCPT 13µM.
`COc1ccc(-c2noc(C(C)NC(=O)c3ccco3)n2)cc1` (stereo not given) gave 12-LOX inh inactive, TDP1 cell CPT 18µM and TDP1 cell noCPT 15µM.
For COc1cc(=O)n2c(c1C(=O)Nc1cccc(SC)c1)CCCC2 the results were 12-LOX inh inactive.
COc1cccc2c1C(=O)c1c(O)c3c(c(O)c1C2=O)C[C@@](O)(C(=O)CO)C[C@@H]3OC1CC(N)C(O)C(C)O1 (stereo not given in full) was read as 12-LOX inh inconclusive, HT1080 IDH1KD tx 4.61µM, IL-1B inflam inh -105.4, HT1080-NT tox inconclusive, TDP1 cell CPT 0.291µM and TDP1 cell noCPT 0.259µM.
`COc1ccc(NS(=O)(=O)c2cc([N+](=O)[O-])ccc2NN=Cc2ccccc2OCC(=O)O)cc1` gave 12-LOX inh inconclusive, HT1080 IDH1KD tx inactive, IL-1B inflam inh inactive, HT1080-NT tox inactive, TDP1 cell CPT inactive and TDP1 cell noCPT inactive.
Screening COc1cccc(-c2nn(C)c3sc(C(=O)NCCCN(C)Cc4ccccc4)cc23)c1 returned 12-LOX inh inactive, HT1080 IDH1KD tx 18µM, IL-1B inflam inh -79, HT1080-NT tox 18µM, TDP1 cell CPT inconclusive and TDP1 cell noCPT 16µM.
`Cc1ccc2nc(NC(=O)Cn3c(=O)oc4ccccc43)sc2c1` gave 12-LOX inh inactive.
For CNc1snc(C)c1C(=O)OCC(=O)N(C)Cc1ccccc1 the results were 12-LOX inh inactive, HT1080 IDH1KD tx inactive, IL-1B inflam inh inactive, HT1080-NT tox inactive, TDP1 cell CPT 14.6µM and TDP1 cell noCPT 18.4µM.
O=C(CCS(=O)(=O)c1ccc(Br)cc1)Nc1ccc(Cl)c(C(F)(F)F)c1 was read as 12-LOX inh inconclusive, TDP1 cell CPT inconclusive and TDP1 cell noCPT 20.6µM.
Screening N#Cc1c(NC(=O)c2cc(C3CC3)on2)sc2c1CCC2 returned 12-LOX inh inconclusive, HT1080 IDH1KD tx inconclusive, IL-1B inflam inh inactive, HT1080-NT tox inconclusive, TDP1 cell CPT 10.3µM and TDP1 cell noCPT 11.6µM.
O=c1[nH]ncc(N2CCN(C(c3ccccc3)c3ccccc3)CC2)c1Cl was read as 12-LOX inh inactive, HT1080 IDH1KD tx inactive, IL-1B inflam inh inactive, HT1080-NT tox inactive, TDP1 cell CPT 20.6µM and TDP1 cell noCPT 10.3µM.
`Nc1nc(SCc2ccccc2)c2[nH]cnc2n1` gave 12-LOX inh inactive, HT1080 IDH1KD tx inactive, IL-1B inflam inh inactive, HT1080-NT tox inactive, TDP1 cell CPT inactive and TDP1 cell noCPT inactive.

High-throughput results as filed in PubChem.
